{
  "source": "PubChem BioAssay (Tox21)",
  "note": "Results filed as inconclusive are left out. A call without a number means that no potency is given here. Values without a mark were called inactive. Calls of active or inactive are those of the source. Calls come from the whole dose curve.",
  "data": [
    {"assay": "qHTS assay to identify small molecule agonists of the AP-1 signaling pathway - cell viability counter screen (AID 1159525); note: nearly all actives have a fitted effect of over 55% in size", "conditions": "ME-180 AP-1-bla cells viability, ATP luminescence, 5 h; series mostly up to 76.8 µM", "excerpt": "National Center for Advancing Translational Sciences [NCATS]\nNIH Chemical Genomics Center [NCGC]\nU.S. Environmental Protection Agency [EPA]\nNational Institutes of Environmental Health Sciences [NIEHS]\nNational Toxicology Program [NTP]\nU.S. Food and Drug Administration [FDA]\nActivator protein-1 (AP-1), a transcription factor, plays an important role in tumor genesis by regulating genes involved in cell proliferation, differentiation, apoptosis, and angiogenesis. AP-1 activity is induced by a complex network of signaling pathways that involves extracellular signals, such as growth factors. The AP-1 protein complex formed from c-Fos and c-Jun binding to the AP-1 response element results in transcriptional activation of genes containing such elements within their promoter.\nLow molecular weight molecules have been discovered and developed to modulate various components of these signaling pathways, for example, MAP kinase inhibitors. However, many points of pathway modulation remain untested due to the lack of chemical probes making this signaling locus of general interest.\nUsing a beta-lactamase reporter-gene under control of the AP-1 response element, a cell-based assay [CellSensor(TM) AP-1-bla ME-180 developed by Invitrogen Corp.] was used to measure EGF-induced signaling. The Tox21 10K library compounds were measured for their ability to positively modulate the action of EC50 EGF on reporter gene activity. Compounds were screened in a 15-pt titration series in 1536-well format. The cytotoxicity of the Tox21 compound library against this cell line was tested in parallel by measuring the intra cellular ATP content in the same wells.\nTox21 Assay Protocol Summary:\n2500 cells/5uL in Opti-MEM medium containing 0.5% dialyzed FBS, 0.1 mM NEAA, 1 mM sodium pyruvate and 10 mM HEPES was dispensed into 1536-well black wall/clear bottom plates using a Multidrop dispenser and cells were cultured at 37 degrees Celsius overnight. Next day 23 nL of compounds dissolved in DMSO, positive controls or DMSO were delivered to each well using a pin tool. The plates were incubated at 37 degrees Celsius for 5 hours. 1 uL of LiveBLAzerTM B/G FRET substrate (Solution A+B+C+D) was added to each well using a Flying Reagent Dispenser. After incubated at room temperature for 2.5 hours the plates were measured on an EnVision plate reader at Excitation 405nm, Emission1=460nm and Emission 2=530nm. The %Activity was determined from the ratio of 460nm/530nm.\nAfter the plates were read for Beta-Lactamase assay on Envision; 3 ul Cell Titer Glo (Promega) was added to measure the cytotoxicity and the plates were then incubated at RT in dark for 30 min. The luminescence was read on ViewLux (Perkin Elmer, Shelton, CT) using 6 sec exposure. ViewLux data was expressed as relative luminescence units.\nFor primary data analysis, raw plate reads for each titration point were first normalized relative to […] EGF control (100%) and DMSO only wells (basal, 0%).\nFor primary data analysis for viability assay, raw plate reads for each titration point were first normalized Tetra n-octyl ammonium bromide control (-100%) and DMSO (control, 100%).", "values": [
      {"smiles": "CN1CCC(OC(c2ccccc2)c2ccccc2)CC1", "Potency": "inactive"},
      {"smiles": "C=C(C)C(=O)OC(C)C", "Potency": "inactive"},
      {"smiles": "Nc1cnn([C@@H]2O[C@H](CO)[C@@H](O)[C@H]2O)c(=O)n1", "Potency": "inactive"},
      {"smiles": "N#Cc1c(F)cccc1F", "Potency": "inactive"},
      {"smiles": "Cn1c(N)nc2nc[nH]c2c1=O", "Potency": "inactive"},
      {"smiles": "CC1=CCC(C(C)C)C=C1", "note": "(stereo not given)", "Potency": "inactive"},
      {"smiles": "CC(=O)O[C@H]1C[C@@H]2CC[C@@H]3[C@H](CC[C@@]4(C)[C@H]3C[C@H]([N+]3(C)CCCCC3)[C@@H]4OC(C)=O)[C@@]2(C)C[C@@H]1N1CCCCC1", "Potency": "inactive"},
      {"smiles": "O=C(O)c1cn(C2CC2)c2cc(Cl)c(F)cc2c1=O", "Potency": "inactive"},
      {"smiles": "Cc1ncsc1CCO", "Potency": "inactive"},
      {"smiles": "N[C@H]1C(O)O[C@H](CO)[C@H](O)[C@@H]1O", "note": "(stereo not given in full)", "Potency": "inactive"},
      {"smiles": "CC(O)C1CCCCC1", "note": "(stereo not given)", "Potency": "inactive"},
      {"smiles": "CCCCCCCCCCCCCCCCCBr", "viability change, negative = cytotoxic": "0.953% [at 15.8 µM]"},
      {"smiles": "O=C(O)Cc1sc(-c2ccccc2)nc1-c1ccc(Cl)cc1", "Potency": "inactive"},
      {"smiles": "CCCCCCCCN(C)C", "Potency": "inactive"},
      {"smiles": "CN1CCC[C@@H]1c1cccnc1", "Potency": "inactive"},
      {"smiles": "CN(C)CCCNCCCN", "Potency": "inactive"},
      {"smiles": "NCc1ccccc1", "Potency": "inactive"},
      {"smiles": "COc1ccc([C@@H]2Sc3ccccc3N(CCN(C)C)C(=O)[C@@H]2OC(C)=O)cc1", "Potency": "inactive"},
      {"smiles": "CN(C)CC[C@@H](c1ccc(Br)cc1)c1ccccn1", "Potency": "inactive"},
      {"smiles": "C=C(C)C(=O)OCCN(C)C", "Potency": "inactive"},
      {"smiles": "COC(=O)C(C)=O", "Potency": "inactive"},
      {"smiles": "Cl/C(=C\\n1cncn1)c1ccc(Cl)cc1Cl", "Potency": "inactive"},
      {"smiles": "O=C1[C@H](CC[C@H](O)c2ccc(F)cc2)[C@@H](c2ccc(O)cc2)N1c1ccc(F)cc1", "Potency": "inactive"},
      {"smiles": "CCCCCCCCCCCCCCCBr", "Potency": "inactive"},
      {"smiles": "C[Si](C)O[Si](C)(C)O[Si](C)(C)O[Si](C)C", "Potency": "inactive"},
      {"smiles": "Oc1ccc(Sc2ccc(O)cc2)cc1", "Potency": "inactive"},
      {"smiles": "CC(=O)OCCc1ccccc1", "Potency": "inactive"},
      {"smiles": "O=C(Cl)c1ccc([N+](=O)[O-])cc1", "Potency": "inactive"},
      {"smiles": "C#CCOC(=O)[C@@H](C)Oc1ccc(Oc2ncc(Cl)cc2F)cc1", "Potency": "inactive"},
      {"smiles": "CCCCCc1ccc(N)cc1", "Potency": "inactive"},
      {"smiles": "Oc1ccc2c(c1)OCO2", "Potency": "inactive"},
      {"smiles": "CC(=O)SCc1ccco1", "Potency": "inactive"},
      {"smiles": "CCOc1ccc2[nH]cc(C(=O)NCc3ccccc3)c(=O)c2n1", "Potency": "inactive"},
      {"smiles": "Cc1ccc(C(N)=O)cc1N", "Potency": "inactive"},
      {"smiles": "O=C(c1ccc(O)cc1)c1ccc(O)cc1", "Potency": "inactive"},
      {"smiles": "CC(C)NCC(O)COc1ccc(CC(N)=O)cc1", "note": "(stereo not given)", "Potency": "inactive"},
      {"smiles": "O=C(Nc1ccccc1)OCC(CN1CCCCC1)OC(=O)Nc1ccccc1", "note": "(stereo not given)", "Potency": "inactive"},
      {"smiles": "CC(=O)/C(C)=C/C1C(C)=CCCC1(C)C", "note": "(stereo not given)", "Potency": "inactive"},
      {"smiles": "CCOC(=O)C1=NN(c2ccccc2)C(=O)C1", "Potency": "inactive"},
      {"smiles": "Cc1cc(CC(=O)O)c(C)n1-c1ccc(Cl)cc1", "Potency": "inactive"}
    ]}
  ]
}
